In PubChem BioAssay AID1671190 (National Center for Advancing Translational Sciences (NCATS), 2021):
Out of some 580,000 compounds screened, about 6,100 (1.1%) were called active. About 15% were inconclusive and are not listed. Calls come from the whole dose curve; as a rule, active = well fitted inhibition curve with a large enough effect; inconclusive = small, poorly fitted or top-dose-only effect, or another doubt; inactive = no such curve, though single readings can be large or run the other way. What follows is part of a selection rich in actives, with near analogues and random picks from the rest.

The molecules below were run against Polyunsaturated fatty acid lipoxygenase ALOX12 (Homo sapiens) (UniProt P18054) (assay: Primary qHTS assay for inhibitors of human arachidonate 12S-lipoxygenase (ALOX12): Round 2). Conditions: purified 12hLO, xylenol orange hydroperoxide absorbance; series mostly up to 108 µM; activity change, negative = inhibition: at the top concentration.
Chain of Polyunsaturated fatty acid lipoxygenase ALOX12 (Homo sapiens) (P18054 whole entry, looked up): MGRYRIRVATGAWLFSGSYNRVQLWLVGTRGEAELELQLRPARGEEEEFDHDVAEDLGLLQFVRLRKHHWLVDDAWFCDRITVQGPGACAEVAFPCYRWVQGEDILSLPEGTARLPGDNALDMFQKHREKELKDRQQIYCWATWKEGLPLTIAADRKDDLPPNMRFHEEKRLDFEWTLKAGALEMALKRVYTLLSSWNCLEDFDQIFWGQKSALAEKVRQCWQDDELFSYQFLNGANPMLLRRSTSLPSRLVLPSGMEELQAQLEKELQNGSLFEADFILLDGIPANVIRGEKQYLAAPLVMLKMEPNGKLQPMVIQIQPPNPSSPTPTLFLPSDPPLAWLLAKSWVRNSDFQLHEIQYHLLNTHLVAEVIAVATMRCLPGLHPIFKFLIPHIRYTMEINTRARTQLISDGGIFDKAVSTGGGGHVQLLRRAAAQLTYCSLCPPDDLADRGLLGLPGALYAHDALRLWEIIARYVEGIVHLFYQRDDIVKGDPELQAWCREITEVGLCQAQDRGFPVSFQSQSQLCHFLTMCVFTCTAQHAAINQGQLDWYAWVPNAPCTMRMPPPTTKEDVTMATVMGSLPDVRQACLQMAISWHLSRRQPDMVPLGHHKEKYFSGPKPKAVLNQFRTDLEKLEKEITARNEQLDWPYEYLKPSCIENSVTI
Outline: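 Purified human 12hLO (150 nM final) in 25 mM Hepes, 0.01% Triton X-100, pH 7.0 was preincubated 15 min at room temperature with compound. Then 40 uM arachidonic acid was added, 30 min. Hydroperoxide was read by Fe-XO absorbance ratio 573/405 nm.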
% is set by controls: 0 for no effect and ±100 for the full control effect; potency is the fitted concentration of half-maximal effect.

| Structure (SMILES) | activity change, negative = inhibition | Potency |
| --- | --- | --- |
| CCCCCCC(C)NC(=O)COC(=O)c1n[nH]c(=O)c2ccccc12 (configuration not stated) | -13.7% (inactive) |  |
| Fc1ccc(N/N=C/c2ccc(-c3ccccc3)cc2)c(F)c1 |  | 2.24 µM (active) |
| CCCn1c(-n2nc(C)cc2C)nc2c1c(=O)n(CCN1CCCCC1)c(=O)n2C | -4.67% (inactive) |  |
| CCN1CCC2(CC1)N=C(c1ccc(F)cc1)C(=S)N2C(=O)c1ccc(C)cc1 |  | 50.1 µM (active) |
| COc1ccc(/C(O)=C2/C(=O)C(=O)N(CC3CCCO3)C2c2ccc(OC)c(OC)c2)cc1 (configuration not stated) |  | 17.8 µM (active) |
| S=C(NCc1ccccc1)Nc1ccc(NC(=S)NCc2ccccc2)c(Cl)c1 | -3.77% (inactive) |  |
| O=C(Nc1cccc(Cl)c1)c1csnn1 | -56.4% (inactive) |  |
| COc1ccccc1NC(=O)c1cc2ccccc2cc1OCC(N)=O |  | 35.5 µM (active) |
| O=C(/C=C/c1cc2cc(Cl)ccc2o1)NC1CCCC1 | -6.52% (inactive) |  |
| CC(C)C(=O)N1CCC2(CC1)OC(=O)N(Cc1ccccc1F)C2(C)c1ccccc1 (configuration not stated) | 6.96% [at 176 µM] (inactive) |  |
| O=C(CN1CCN(S(=O)(=O)c2cc(Cl)ccc2Cl)CC1)c1ccc(O)c(O)c1 |  | 1.41 µM (active) |
| CCC(=O)Nc1ccc2nnc(-c3ccc(C(=O)Nc4ccc(OC)cc4)cc3)n2c1 | 1.26% (inactive) |  |
| O=C(CCNc1c(-c2ccc(F)cc2)nc2cnccn12)Nc1ccc2c(c1)OCO2 | -7.67% (inactive) |  |
| C[C@@H](NC(=O)c1cccnc1)c1c(-c2ccc(F)cc2)noc1C(=O)O |  | 39.8 µM (active) |
| O=C(NC(c1ccccc1)c1cc2ccccc2o1)C1CCCC1 (configuration not stated) | -10.2% (inactive) |  |
| Cc1cc2nc(-c3ccccc3)c(-c3ccccc3)nc2cc1C | -2.87% (inactive) |  |
| COc1cccc(/C=C2\Oc3cc(OS(=O)(=O)c4ccc(C)cc4)ccc3C2=O)c1OC | 1.7% (inactive) |  |
| CCOc1ccc(C(=O)NCc2n[nH]c(=O)c3ccccc23)cc1OCC | 10.8% (inactive) |  |
| C[C@@H](NC(=O)COc1ccccc1)c1c(-c2ccc(F)cc2)noc1C(=O)O | 10.6% [at 176 µM] (inactive) |  |
| CCc1ccc(NC(=O)Cc2nc(-c3c(N)n(C)c(=O)n(C)c3=O)cs2)cc1 | -21.8% (inactive) |  |
| CN(Cc1ccccc1)C(=O)C[C@@H]1CCNC[C@@H]1Cc1cc(-c2ccc(C(C)(C)C)cc2)on1 |  | 25.1 µM (active) |
| Cc1ccc(-c2csc(-c3cc4c([nH]c3=O)CC(c3ccco3)CC4=O)n2)cc1 (configuration not stated) |  | 2.24 µM (active) |
| CCOC(=O)c1c(NC(=O)c2ccc(S(=O)(=O)N3CCCC(C)C3)cc2)sc2c1CCN(C(C)C)C2 (configuration not stated) | -18.9% (inactive) |  |
| Cc1ccc(C)c(OCc2ccc(-c3nc(C#N)c(NC(C)C)o3)o2)c1 | -14.7% (inactive) |  |
| COc1ccc(Oc2c(C)oc3cc(OCC(=O)N4CCNC(=O)C4)ccc3c2=O)cc1 | -1.25% (inactive) |  |
| N#Cc1ccc(CN2C[C@@H]3C[C@H]2C(=O)Nc2ccccc2O3)cc1 | 11.6% [at 176 µM] (inactive) |  |

| Structure (SMILES) | activity change, negative = inhibition | Potency |
| --- | --- | --- |
| Cc1ccsc1C1C(C#N)=C(N)OC2=C1C(=O)CC(C)C2 (configuration not stated) | -15.6% (inactive) |  |
| O=C(CSc1ccc([N+](=O)[O-])cn1)Nc1ccc(N2CCOCC2)c(Cl)c1 | -6.2% (inactive) |  |
| NCC(=O)N1CCCC2(Cc3ccccc3CN2C(=O)c2cccc(Cl)c2)C1 (configuration not stated) | 42.1% (inactive) |  |
| N#CC1CCN(C(=O)c2nc(-c3ccc(Cl)cc3)c3ccccn23)CC1 | -3.2% (inactive) |  |
| O=C(NC1CCCC1)c1csc(C(O)c2cccc(Cl)c2)n1 (configuration not stated) | -9.02% (inactive) |  |
| CC1(C)Cc2ccccc2-c2nnc(-c3cccc(O)c3)n21 | 0% (inactive) |  |
| CN(C)c1ccc(NC(=O)Cn2cnc3c2c(=O)n(C)c(=O)n3C)cc1 | -22.3% (inactive) |  |
| COc1ccccc1-c1cc(NCc2cccs2)ncn1 | -0.248% (inactive) |  |
| COc1ccc(CCNC(=O)CSc2nc(C)nc3c2oc2ccccc23)cc1OC | 0% (inactive) |  |
| CCN(CC)C(=O)C1=C(C)N(Cc2ccc(F)cc2)C(=O)C(CC(=O)NC2CCCC2)C1 (configuration not stated) | -0.0623% (inactive) |  |
| O=C(NCCCN1CCN(Cc2ccccc2)CC1)c1ccccc1C(F)(F)F | 16.1% (inactive) |  |
| O=C(COC(=O)c1cnccn1)Nc1cccc2ccccc12 | -1.25% (inactive) |  |
| CCCOC(=O)c1cc(NC(=O)c2cc(Cl)c(OC)c(Cl)c2)ccc1N1CCOCC1 |  | 5.62 µM (active) |
| Cc1cc2nc(-c3ccc(NC(=O)c4cc5ccccc5o4)cc3)oc2cc1C | -10.3% (inactive) |  |
| COc1ccc2cc(CNC(=O)c3nccnc3N)ccc2c1 | -2.78% (inactive) |  |
| O=C(NCc1ccc(Cl)cc1)c1cc(-c2ccc[nH]2)n[nH]1 |  | 31.6 µM (active) |
| O=C(NCCc1ccccc1)Oc1ccc(Cl)cc1 | 0% (inactive) |  |
| O=C(Oc1ccc2cc(-c3ccccc3)c(=O)oc2c1)N1CCOCC1 | -0.175% (inactive) |  |
| CCc1ccc(N2CC(O)=C(c3nc4ccccc4c(=O)[nH]3)C2=N)cc1 | -5.65% (inactive) |  |
| N#Cc1ncn(CCC(=O)Nc2ccc(F)c(F)c2)n1 | -16.6% (inactive) |  |
| O=C(NC(=S)NC1CCCCC1)c1ccc(Cl)cc1 |  | 2.82 µM (active) |
| CCC(=O)N1c2ccccc2NC2=C(C(=O)CC(C)(C)C2)C1c1cc(OC)ccc1OC (configuration not stated) | 9.28% (inactive) |  |
| CN(C)c1ccc(C=O)s1 | -2.25% (inactive) |  |
| CN(C)S(=O)(=O)c1cccc(-c2nn(-c3ccccc3)cc2/C=C2\SC(=S)N(CC(=O)O)C2=O)c1 |  | 39.8 µM (active) |
| COc1cccc(NC(=O)c2csnn2)c1 | -18.6% (inactive) |  |
| O=C(NCC1CCN(c2cc(-c3ccc(Cl)cc3)[nH]n2)CC1)c1ccc2nc[nH]c2c1 | -1.91% (inactive) |  |

| Structure (SMILES) | activity change, negative = inhibition | Potency |
| --- | --- | --- |
| Cc1nn2c(c1-c1ccnn1C(C)C)N(C(=O)c1ccc(Oc3ccccc3)cc1)CCC2 | 51.4% (inactive) |  |
| CCCCc1ccc(Nc2nnc(SCC(=O)NC(C)C)s2)cc1 | 3.41% (inactive) |  |
| O=C(COc1ncnc2c(Cl)cc(Cl)cc12)Nc1cc(F)ccc1F | -2.36% (inactive) |  |
| COc1c(I)cc(Br)cc1/C=C/C(=O)O | -10.9% (inactive) |  |
| CC(=O)c1c(N2CCOCC2)nc(=S)n(-c2cc(C)ccc2C)c1C | -29.5% [at 57.4 µM] (inactive) |  |
| COc1ccc(C(=O)N2CCC([C@@H]3CNC[C@H]3CO)CC2)cc1OC | 42.4% (inactive) |  |
| COc1ccc(-c2ccnc(N[C@H]3CO[C@H]4[C@@H]3OC[C@H]4OC(=O)Nc3cccc4ccccc34)n2)cc1 | 12.3% (inactive) |  |
| CCn1cc(CN2CCC(N3CC(OCC4CC4)C34CCCCC4)CC2)cn1 (configuration not stated) | 34.7% (inactive) |  |
| COc1ccc(-c2nc3ccncc3[nH]2)cc1 | 43.2% [at 176 µM] (inactive) |  |
| NC(=O)Cc1csc(NC(=O)CCc2ncc(-c3ccc(Cl)cc3Cl)o2)n1 | 5.2% (inactive) |  |
| CCc1ccc(-c2csc(NC(=O)c3nn(CC)c(=O)c4ccccc34)n2)cc1 | 16.7% (inactive) |  |
| CCOC(=O)c1nc2ccccc2nc1NCc1ccc(C)cc1 | -2.85% (inactive) |  |
| CCCn1nc(C(=O)N(CCOC)Cc2cccs2)c2ccccc2c1=O | 49.1% (inactive) |  |
| CCn1c(SCC(=O)Nc2ccccc2C(=O)NC2CC2)nnc1-c1ccoc1C | -8.6% (inactive) |  |
| Cc1ccc(C(=O)Nc2cnc3ccccc3c2)cc1[N+](=O)[O-] | 12.7% (inactive) |  |
| CCOC(=O)c1cccc(NC(=O)N2CC[C@@H](CC(=O)N(C)CC#N)[C@@H](CC)C2)c1 | 7.29% [at 176 µM] (inactive) |  |
| C/C(=N\NC(=O)CNC(=O)C(c1ccccc1)c1ccccc1)c1ccc(C)cc1 | 11% (inactive) |  |
| OC1CC([C@@H](Cc2ccccn2)NC2CCC3(CCNCC3)CC2)C1 (some centres not stated) | -5.73% (inactive) |  |
| CCOC(CNC(=O)c1ccc2c(c1)ncn2-c1cccc(C)c1)OCC | -11.6% (inactive) |  |
| CCCCS(=O)(=O)CCCCCO | 25.2% (inactive) |  |
| Cc1cccc(NC(=O)CN2CC3CC(C2)[C@H]2CCCC(=O)N2C3)c1 (some centres not stated) | 15.5% (inactive) |  |
| Cc1cccc(-n2c(C)cc(/C=N/NC(N)=S)c2C)c1 |  | 44.7 µM (active) |
| CCc1ccc(NC(=O)N2CCCC(Cn3cnc4cccnc43)C2)cc1 (configuration not stated) | 45.4% (inactive) |  |
| O=C(NC1CCc2ccccc21)c1cc(COc2ccc3c(c2)OCO3)[nH]n1 (configuration not stated) | 62.3% (inactive) |  |
| COc1ccc(CN2CCC3(Cc4ccccc4CNC3=O)C2)cc1OC (configuration not stated) | 8.59% [at 6.33 µM] (inactive) |  |
| CC(C)c1ccc(NC(=O)c2ccc3c(Cl)c4c(nc3c2)CCCC4)cc1 | -5.67% (inactive) |  |

| Structure (SMILES) | activity change, negative = inhibition | Potency |
| --- | --- | --- |
| CCc1nn2c(=O)cc(CNc3cccc(C(=O)NC4CC4)c3)nc2s1 |  | 10 µM (active) |
| O=C(Nc1ccccc1F)N1CC2CCC(C1)N2Cc1ccc(-c2cccnc2)cc1 | 0.675% [at 6.33 µM] (inactive) |  |
| CCc1ccc(NC2Nc3cc(C)nn3S2)cc1 (configuration not stated) |  | 25.1 µM (active) |
| CCOC(=O)c1c(NC(=O)C2(C)Cc3ccccc3C(=O)O2)sc2c1CCCC2 (configuration not stated) | -14.7% (inactive) |  |
| CN1c2ccc(C=O)c3c(C=O)ccc(c23)N(C)C1(C)C |  | 28.2 µM (active) |
| CCCC1CCC(=NNC(=S)NCCc2ccccc2)CC1 (configuration not stated) |  | 44.7 µM (active) |
| Cc1ccc(N2NC(=O)/C(=C/C=C/c3ccco3)C2=O)cc1C |  | 39.8 µM (active) |
| Cc1ccsc1C1C(C#N)=C(N)OC2=C1C(=O)CC(C)(C)C2 (configuration not stated) | 0% (inactive) |  |
| O=C(Nc1ccc2c(c1)CCC2)c1cc2c(s1)CN(C1CC1)C2 | 327% (inactive) |  |
| COc1ccc2c(C)c(-c3cccc4ccccc34)c(=O)oc2c1 | -4.87% (inactive) |  |
| Cc1cc(C)c(NS(=O)(=O)c2ccc(S(=O)(=O)N3CCCC3)cc2)c(C(=O)O)c1 |  | 39.8 µM (active) |
| COc1ccc(-c2ccc3nnc(CNC(=O)C(C)Oc4ccc(Cl)cc4)n3n2)cc1 (configuration not stated) | -1.11% (inactive) |  |
| O=C(NC(=O)c1ccccc1N1CCCCC1)Nc1ccc(Br)cc1 | 5.64% (inactive) |  |
| O=C(/C=C/c1ccccc1O)c1ccc(Cl)cc1Cl |  | 39.8 µM (active) |
| CC1(C)NC(=O)N(CCCC(=O)Nc2cccc3cccnc23)C1=O | 0.0835% (inactive) |  |
| O=C(c1cc(-c2cccs2)on1)N1CCCC1c1ccccc1F (configuration not stated) | -2.89% (inactive) |  |
| O=C(c1ccco1)N1CCN(Cc2cccc(C(F)(F)F)c2)CC1 | 19.9% (inactive) |  |
| CC(=O)NC1(C)CCN(Cc2cnc(-c3ccc4c(ccn4C)c3)s2)CC1 |  | 39.8 µM (active) |
| Cc1ccc(S(=O)(=O)C(C#N)c2nc3ccccc3nc2N2CCCC2)cc1C (configuration not stated) | 0.581% (inactive) |  |
| CC1(C)CC(=O)C2=C(C1)OC1=C(C(=O)CC(C)(C)C1)C2c1ccc(-c2ccc3c(c2)COC3=O)o1 | -18.4% (inactive) |  |
| CCOC(=O)c1ccc(NC(=O)c2c(NCc3cccs3)sc3c2CCCC3)cc1 | -28.7% (inactive) |  |
| Cc1ccc(Cn2c(N3CCC(C(N)=O)CC3)nc3c2c(=O)n(C)c(=O)n3C)cc1 | -30% (inactive) |  |
| Cc1cc(C)cc(-n2ccnc2SCC(=O)Nc2nc3ccccc3s2)c1 | -4.72% (inactive) |  |
| CCCCc1c/c(=N\O)oc2cc3occ(C)c3cc12 |  | 17.8 µM (active) |
